# PNC assembly inh: perinucleolar compartment assembly inhibition; 140,000 tested, 3.1% active; activity change (PNC), negative = inhibition, % at 10 µM; PC3M PTB-GFP, PNC prevalence imaging, 16 h; hits give low values; AID 2417;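 active means readout at or below -70, meaning at least 70% loss of cells showing the perinucleolar compartment, a nuclear body marking cancer cells; inconclusive means readout between -30 and a set limit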;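 further: plate controls were DMSO wells for no effect and camptothecin positive control wells for full effect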
#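 PC3M cells stably expressing PTB-GFP, 750–1000 cells/well, treated 16 h at 37 °C with compound (23 nl of library stock), in duplicate. After paraformaldehyde fixation and Hoechst stain, imaged at 20x; PNC prevalence scored by image analysis.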
# IMPase inh: membrane-permeable compound that blocks inositol monophosphatase | P97697 | inhibition (IP1 accumulation), % at 46.1 µM | CHO-M1 cells, IP1 accumulation, HTRF TR-FRET ratio | 120,000 tested, under 10 active | AID 901; active means well fitted curve in the direction sought with a large enough effect in the signal ratio, not every such curve was filed as active; inconclusive means small, poorly fitted or top-dose-only effect, or a change in a side signal; inactive means no such curve, though single readings can be large or run the other way; the % refers to the signal ratio;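 further: cells stimulated with carbachol in lithium chloride buffer; plate controls were DMSO basal wells for no effect and reference inhibitor wells for full effect; higher means more IMPase inhibition seen as more IP1 and lower FRET ratio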
#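 CHO-M1 cells (CHO stably expressing M1 receptor), compound up to 46 uM final, stimulated with carbachol (50 uM as added) in buffer with 50mM LiCl, pH 7.4, 30 min at 37C. Cytosolic IP1 read by TR-FRET; AC50 from Hill fits.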
# ALDH1A1 block: blocks purified human ALDH1A1 activity. P00352. Purified ALDH1A1, NADH fluorescence, propionaldehyde substrate. Potency, µM (top dose mostly 75.3 µM), for the others: at the highest dose activity, negative = inhibition, actives largely listed as inhibitors. 220,000 tested, 7.3% active. AID 1030; active means well fitted inhibition curve with a large enough effect, not every such curve was filed as active; inconclusive means small, poorly fitted or top-dose-only effect, or another doubt; inactive means no such curve, though single readings can be large or run the other way;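 further: potency means the concentration at half of the fitted maximal effect; plate controls were no enzyme wells and a reference inhibitor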
# Target sequence (P00352 whole entry, looked up): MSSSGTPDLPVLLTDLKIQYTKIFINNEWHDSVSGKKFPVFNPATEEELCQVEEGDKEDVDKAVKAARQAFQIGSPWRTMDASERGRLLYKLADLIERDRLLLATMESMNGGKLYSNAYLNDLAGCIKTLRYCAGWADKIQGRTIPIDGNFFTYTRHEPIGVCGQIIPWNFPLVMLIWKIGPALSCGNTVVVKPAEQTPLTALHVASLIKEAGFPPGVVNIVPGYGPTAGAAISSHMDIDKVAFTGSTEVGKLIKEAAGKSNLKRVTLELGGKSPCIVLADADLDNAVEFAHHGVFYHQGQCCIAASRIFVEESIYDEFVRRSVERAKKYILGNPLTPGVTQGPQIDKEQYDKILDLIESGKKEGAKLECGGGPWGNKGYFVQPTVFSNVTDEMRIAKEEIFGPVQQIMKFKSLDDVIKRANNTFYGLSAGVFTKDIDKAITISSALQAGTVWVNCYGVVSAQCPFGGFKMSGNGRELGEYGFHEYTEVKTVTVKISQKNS
# IMPase Li inh: IMPase inhibition in cells with lithium potentiation; Potency, µM (series often up to 59.4 µM), inactives show top-dose activity, negative = IMPase inhibition, most hits filed as inhibitors; AID 1457; CHO-M1 cells, IP1 TR-FRET (IP-One), carbachol + lithium; 210,000 tested, 0.35% active;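 further: IP1 builds up when IMPase is blocked and the TR-FRET signal falls; potency means the concentration at half of the fitted maximal effect; plate controls were basal vehicle for no effect and high inhibitor control for full effect; nearly all actives have a fitted effect of over 50% in size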
#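 CHO cells stably expressing M1 receptor (2000/well, cultured 16–30 h) treated 30 min at 37C with compound plus low lithium. Cytosolic IP1 by TR-FRET (665/620 ratio and 620 channel) after 10 min lysis; AC50 by Hill fit.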
# HPGD block: blocks human HPGD enzyme activity. purified HPGD, NADH fluorescence kinetic, PGE2 substrate. Potency, µM, without a hit: at the top dose activity change, negative = inhibition, most hits filed as inhibitors. 150,000 tested, 4.3% active. AID 894; active means well fitted inhibition curve with a large enough effect, not every such curve was filed as active; inconclusive means small, poorly fitted or top-dose-only effect, or another doubt; inactive means no such curve, though single readings can be large or run the other way; further: potency means the concentration at half of the fitted maximal effect
#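 NADH formation kinetics: reaction with 30 uM PGE2 and 1 mM NAD+ (final), 20 nM enzyme, Tris-HCl pH 8 with Tween 20, after 15 min compound preincubation at room temperature. Fluorescence change, last versus first of five reads.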
# NPSR antag: neuropeptide S receptor (human) antagonism, cAMP; Q6W5P4; CHO-NPSR cells, cAMP TR-FRET, antagonist mode; Potency, µM (top dose mostly 38.3 µM), for inactives: at the top dose activity change, negative = inhibition, usual class: inhibitors; 220,000 tested, 1% active; further: potency means the concentration at half of the fitted maximal effect; nearly all actives have a fitted effect of over 50% in size
# * marks the source's active call; other numbers are inactive results; u = inconclusive; x = no result given; [ ] = dose if it differs, or a comment. An excerpt weighted towards active compounds, which were near 11% of everything screened. Unless noted, the call rests on the fitted dose curve; in most records, active means well fitted curve in the direction sought with a large enough effect; inconclusive means small, poorly fitted or top-dose-only effect, or another doubt; inactive means no such curve, though single readings can be large; an effect the other way counts as inactive or inconclusive. Unless noted, on the % scale 0 is the no-effect control and ±100 the full control effect.
SMILES,PNC assembly inh,IMPase inh,ALDH1A1 block,IMPase Li inh,HPGD block,NPSR antag
O=C(Nc1nnc(-c2ccccc2F)s1)C1CCCO1 (configuration not stated),52,-1,20µM*,6%,-20%,-8%[46.1 µM]
CC(C)Oc1ccc(OCCn2c(=S)[nH]c3c(N)ncnc32)cc1,x,x,10µM*,-2%,x,-17%
CC(C)C(NS(=O)(=O)c1ccc2c(c1)oc(=O)n2C)C(=O)N1CCN(c2ccccc2F)CC1 (configuration not stated),24,-1,-1%,1%[38.3 µM],3%,-15%[46.1 µM]
O=C(Cc1cnc2ncnn2c1)N1CCc2c([nH]c3ccccc23)C1c1ccccc1F (configuration not stated),x,x,4.5µM*,11%,x,31%
CNS(=O)(=O)c1cccc(C(=O)OCC(=O)c2cc(C)n(-c3ccc4c(c3)OCO4)c2C)c1,20,7,u,-12%[38.3 µM],-25%,-19%[46.1 µM]
Cc1nc2ccccc2n1CCCOc1ccccc1,-105*,-1,-7%,10%,-4%,0%[46.1 µM]
CC(C)OC(=O)c1nnn(-c2nonc2N)c1CN1CCc2ccccc2C1,2,3,u,-12%[38.3 µM],-10%,u
Brc1ccc(Oc2nsnc2N2CCOCC2)cc1,10,2,4%,22%[38.3 µM],-15%,-1%[46.1 µM]
CN(C)c1ccnc(NCc2ccccc2)c1C#N,u,-14,u,1%[38.3 µM],14µM*,1%[46.1 µM]
O=C1CCC[C@H]1C(=O)Nc1ccc2ccccc2c1,x,x,12%[13.5 µM],-11%,-7%,x
OC1(c2ccccc2F)CCN(Cc2nnnn2CCc2ccccc2)CC1,19,-5,8%,-6%[38.3 µM],-5%,-16%[46.1 µM]
Cn1nc(-c2ccc(NCCO)c([N+](=O)[O-])c2)c2ccccc2c1=O,x,x,u,10%,x,8%
O=C1C(c2ccccc2)SC(=Nc2ccccc2)N1S(=O)(=O)c1ccccc1 (configuration not stated),-26,-4,3.2µM*,25%[38.3 µM],14µM*,-19%[46.1 µM]
COc1cccc(OCCOCCOc2ccc(C)cc2[N+](=O)[O-])c1,u,x,u,-2%,-10%,5%
Cc1cc(NC(=O)CSc2ccc(-c3nc4cc(C)c(C)cc4[nH]3)cn2)no1,16,3,u,11µM*,u,u
CC(C)CC(=O)NC(=S)Nc1cccc(NC(=O)c2ccccc2Cl)c1,15,1,u,18%[38.3 µM],-10%,-20%[46.1 µM]
CCOC(=O)c1ccc(S(=O)(=O)Nc2cc(C(=O)O)ccc2Cl)cc1,x,x,3.2µM*,-6%,x,3%
CCOc1ncccc1C(=O)OCc1nnc(-c2ccccc2)o1,-23,u,6%,-8%[38.3 µM],16µM*,-8%[46.1 µM]
CCN(CC(=O)NCc1ccccn1)S(=O)(=O)c1ccc(Cl)cc1,u,-10,u,16%[38.3 µM],22µM*,-5%[46.1 µM]
C=CCOC(=O)CCP(=O)(CCC(=O)OCC=C)c1ccccc1,31,-1,6%,27%[38.3 µM],4%,-9%[46.1 µM]
Cc1cc(-c2ccccc2)n[nH]1,x,x,-6%,u,x,13%
COC(=O)COc1cccc(NC(=O)c2cccs2)c1,-118*,-17,9%,-8%[38.3 µM],-15%,5%[46.1 µM]
Cc1ccc(NC(=O)CSc2nnc(Cc3cccn3C)n2-c2ccc(F)cc2)cc1,1,-4,u,1%,-9%,-18%
Cc1ccccc1OCC(=O)NCC(=O)N/N=C/c1ccc(Br)o1,-114*,x,4%,-3%,0%,0%
CC(=O)N1[C@H](C)C=C[C@]1(Cc1ccccc1)C(=O)NCc1ccc(C)o1,x,x,u,-5%,14µM*,x
CCC1=C(OC(=O)N(CC)CC)N2C(=O)OC(=NCCOC)[C@]2(C)[C@H]2C1=CC[C@H]1C(=O)N(CC(=O)OC)C(=O)[C@H]12,x,x,28µM*,0%,-15%,x
CC(Cc1ccc(O)c(O)c1)C(C)Cc1ccc(O)c(O)c1 (configuration not stated),x,5,28µM*,16%,13µM*,x
O=C(N/N=C1\C(=O)c2cccc3cccc1c23)c1ccc(O)cc1,x,x,10µM*,29%,x,-21%
CCOc1ccc(N2CCCCn3c2nc2c3c(=O)[nH]c(=O)n2C)cc1,-24,-3,3%,-2%[38.3 µM],-5%,9%[46.1 µM]
OCCNCc1cccc(Br)c1,x,x,4%,-7%,x,20%
